Measured values published in PubChem BioAssay (EPA / NIEHS).
Active and inactive are the calls of the source. The calls were made as follows: active = hit-call score of the fitted dose curve at least 0.9, where 1 is the maximum; inactive = score below 0.9.

Experiment: CCTE_Harrill_HTTr_Apoptosis_MCF7: CCTE's 6-hour Apoptosis Assessment for the High-Throughput Transcriptomics (HTTr) Platform, in MCF-7 cells cultured in DMEM + 10% fetal bovine serum, Harrill Lab (AID 2284011)
Text: This is a cell-based assay that evaluates apoptosis using high content imaging to evaluate activation of caspase-3/7 using the CellEvent Caspase 3/7 Green detection reagent in 384-well format.One of seven assay components measured from the CCTE_Harrill_HTTr_Apoptosis assay. This was part of a full screening experiment. This is a cell-based assay that evaluates apoptosis in MCF-7 cells cultured in DMEM + 10% fetal bovine serum. High content imaging is used to evaluate activation of caspase-3/7 using the CellEvent Caspase 3/7 Green detection reagent. Measurements are taken at 6 hours after chemical dosing in 384-well format.The assay component endpoint CCTE_Harrill_HTTr_Apoptosis_MCF7 was analyzed with bidirectional fitting relation to DMSO as the negative control and baseline of activity. Using a type of viability reporter, gain-of-signal activity can be used to evaluate activation of caspase-3/7 using the CellEvent Caspase 3/7 Green detection reagent to understand changes in apoptosis. To generalize the intended target to other relatable targets, this assay endpoint is annotated to cell cycle, where the subfamily is apoptosis.
Chemicals were tested in MCF7 cells in an eight point dilution series with a six hour exposure duration.
In the case of `CSC(C)(C)C=NO`, the outcome is reported as “inactive”.
With `CCCCOCC1CO1` (stereo not given) the outcome was “inactive”.
For `Nc1ccc2ccccc2c1`, the outcome was “inactive”.
With `Clc1ccc(Oc2ccccc2)cc1` the outcome was “inactive”.
With `CCOc1ccc(C(C)(C)COCc2cccc(Oc3ccccc3)c2)cc1` the outcome was “inactive”.
In the case of `O=P1(N(CCCl)CCCl)NCCCO1` (stereo not given), the outcome is reported as “inactive”.
In the case of `[N-]=[N+]=[N-]`, the outcome is reported as “inactive”.
For `c1ccc2c(c1)Nc1ccccc1S2`, the outcome was “inactive”.
With `ClC(Cl)c1ccccc1` the outcome was “inactive”.
In the case of `CO/N=C(/C(=O)OC)c1ccccc1COc1ccccc1C`, the outcome is reported as “inactive”.
In the case of `CCCCOCCOP(=O)(OCCOCCCC)OCCOCCCC`, the outcome is reported as “inactive”.
In the case of `O=[N+]([O-])c1ccc(Cl)c(Cl)c1`, the outcome is reported as “inactive”.
With `O=NN1CCCC1` the outcome was “inactive”.
In the case of `CCN(CC)c1ccccc1`, the outcome is reported as “inactive”.
For `c1cc2c3c(cccc3c1)CC2`, the outcome was “inactive”.
In the case of `CCOP(=S)(OCC)SCSCC`, the outcome is reported as “inactive”.
With `CCOC(=O)c1ccccc1C(=O)OCC` the outcome was “inactive”.
With `CCC1(c2ccccc2)C(=O)N=C(O)NC1=O` (stereo not given) the outcome was “inactive”.
For `O=C(O)C1C(C(=O)O)C2(Cl)C(Cl)=C(Cl)C1(Cl)C2(Cl)Cl` (stereo not given), the outcome was “inactive”.
With `CCOP(=S)(Oc1ccc([N+](=O)[O-])cc1)c1ccccc1` (stereo not given) the outcome was “inactive”.
For `CCCCN(CCCC)N=O`, the outcome was “inactive”.
For `COCCOCCO`, the outcome was “inactive”.
In the case of `ClC1=C(Cl)C2(Cl)C3C(Cl)C(Cl)CC3C1(Cl)C2(Cl)Cl` (stereo not given), the outcome is reported as “inactive”.
For `CCOP(=S)(NC(C)C)Oc1ccccc1C(=O)OC(C)C` (stereo not given), the outcome was “inactive”.
In the case of `O=P(OCC(Br)CBr)(OCC(Br)CBr)OCC(Br)CBr` (stereo not given), the outcome is reported as “inactive”.
For `Nc1ccc([N+](=O)[O-])cc1Cl`, the outcome was “inactive”.
For `FC(F)(F)c1ccc(Cl)cc1`, the outcome was “inactive”.
For `OCC1CO1` (stereo not given), the outcome was “inactive”.
In the case of `CC1(C)CN=C(NN=C(/C=C/c2ccc(C(F)(F)F)cc2)/C=C/c2ccc(C(F)(F)F)cc2)NC1`, the outcome is reported as “inactive”.
With `Nc1ccc(Sc2ccc(N)cc2)cc1` the outcome was “inactive”.
For `CCCCCCCc1ccc(O)cc1`, the outcome was “inactive”.
In the case of `Cc1ccc([N+](=O)[O-])cc1C`, the outcome is reported as “inactive”.
With `Nc1ccc(Cl)cc1` the outcome was “inactive”.
In the case of `COP(=O)(O)OC`, the outcome is reported as “inactive”.
For `CCOP(=S)(OCC)SCSc1ccc(Cl)cc1`, the outcome was “inactive”.
For `Cc1ccc2c(c1N)C(=O)c1ccccc1C2=O`, the outcome was “inactive”.
For `CCCCC(CC)COC(=O)c1c(Br)c(Br)c(Br)c(Br)c1C(=O)OCC(CC)CCCC` (stereo not given), the outcome was “inactive”.
For `O=C(O)C(Cl)Cl`, the outcome was “inactive”.
For `CC(O)C#N` (stereo not given), the outcome was “inactive”.
In the case of `CCNc1nc(Cl)nc(NC(C)(C)C)n1`, the outcome is reported as “inactive”.
